These results are taken from PubChem BioAssay AID1239 (SRMLSC, 2008).

Among all 190,000 compounds or so, about 3,100 (1.6%) were called active. Rule as the data show it: active = fold change above about 3.3; inconclusive = no clear call, values can overlap the other calls; inactive = below that. The entries come from a sample that favours actives as a whole.

The nature of the assay: activators of NF-kB expression in neurons, primary screen, cell-based, HTS (AID 1239). The note with it: human neuronal cells, NF-kB reporter expression; at 12.5 µM; stronger effect = higher value.
Consider `COC(=O)c1c(NC(=O)CCCC(=O)O)sc2c1CCCCC2`, for which the fold change was 0.98 (inactive).

`O=C(Nc1ccn(Cc2ccccc2)n1)c1cccc(F)c1`: the fold change is 6.25 (active).

Turning to `O=C(Nc1ccc(Br)cn1)c1ccc([N+](=O)[O-])cc1Cl`, the fold change is 3.54 (active).

Turning to `CC(=O)C1(C)N(O)C(C)(C)C(c2cccs2)=[N+]1[O-]` (configuration not stated), the fold change was 0.95 (inactive).

Turning to `OCC(O)CN(c1ccccc1)c1ccccc1` (configuration not stated), the fold change was 1.39 (inactive).

Consider `O=C(COc1ccc(NC(=O)c2ccccc2[N+](=O)[O-])cc1)c1ccc(F)cc1`, for which the fold change was 1.07 (inactive).

Take `COc1ccc(-n2c(C)cc(C(=O)CSc3nnc(-c4cccs4)o3)c2C)cc1`: the fold change is 0.93 (inactive).

Take `O=C(CCc1ccccc1)Nc1ccc(NC(=O)C2CCCCC2)nc1`: the fold change was 1.04 (inactive).

As for `COc1ccc(/C=C(\C#N)C(=O)ONC2=NCCCCC2)cc1`, the fold change is 1.26 (inactive).

As to `N/C(=N\OC(=O)CCC1CCCCC1)c1ccccn1`, the fold change is 4.01 (active).

Take `N/C(=N\OC(=O)Cc1ccc([N+](=O)[O-])cc1)c1ccccn1`: the fold change was 1.74 (inactive).

For `O=C(O)CCCCc1nc2ccccc2s1`, the fold change was 1.24 (inactive).

Consider `COC(=O)C1=C(C)N(C)C(=O)NC1c1ccc([N+](=O)[O-])o1` (configuration not stated), for which the fold change was 0.88 (inactive).

Consider `COC(=O)COc1ccc(C2NC(=O)NC(C)=C2C(=O)NCc2ccccc2)cc1OC` (configuration not stated), for which the fold change was 1.01 (inactive).

Take `O=C(N/N=C/C=C/c1ccco1)c1cccs1`: the fold change was 1.09 (inactive).

As for `N#C/C(=C\c1ccc(-c2cccc([N+](=O)[O-])c2)o1)C(=O)NCCN1CCOCC1`, the fold change was 1.14 (inactive).

As to `COc1ccc(NC(C)=O)cc1NC(=O)CN1CCN(c2ccccn2)CC1`, the fold change is 1.04 (inactive).

For `CN1CCN(/N=C2/C(=O)Nc3ccc([N+](=O)[O-])cc32)CC1`, the fold change was 1.3 (inactive).

Take `Cc1ccc(-c2nnc(-c3ccc(NC(=O)c4cccs4)cc3)o2)cc1`: the fold change was 1.45 (inactive).

On to `O=C(Nc1ccc(Br)c2cccnc12)c1ccc(Cn2cc([N+](=O)[O-])cn2)o1`, for which the fold change was 1.07 (inactive).

Regarding `Cc1ccc(S(=O)(=O)/N=C(\N)c2ccc(F)cc2)cc1`, the fold change is 1.11 (inactive).

In the case of `O=C(Nc1cc2ccccc2oc1=O)C1CCCCC1`, the fold change was 4.4 (active).

Take `O=C(O)c1ccc(N=NN2CCOCC2)cc1`: the fold change is 1.3 (inactive).

For the compound `CC1CN/C(=C\C(=O)c2ccc(Br)cc2)C(=O)N1` (configuration not stated), the fold change was 4.31 (active).

Consider `CN(NC(=O)c1ccccc1F)c1nc(C(F)(F)F)nc2ccccc12`, for which the fold change is 1.67 (inactive).

On to `Cc1ccc(Nc2nc(-c3ccc(O)cc3O)cs2)nc1`, for which the fold change was 5.35 (active).

As for `COc1ccc(-c2csc(Nc3ccccn3)n2)cc1`, the fold change is 7.56 (active).

Regarding `COc1ccc(-c2csc(Cc3nc(O)cs3)n2)cc1`, the fold change is 3.76 (active).

Consider `CCn1nc(C)c(CN2CCN(Cc3ccc(OC)c(C)c3C)C(CCO)C2)c1C` (configuration not stated), for which the fold change was 1.19 (inactive).

Take `O=C(NCCOc1ccccc1)c1ccccc1`: the fold change was 4.39 (active).

Regarding `COc1cccc(C(=O)NNC(=O)c2ccccc2Br)c1`, the fold change was 1.05 (inactive).

With `O=C(Nc1cccc([N+](=O)[O-])c1)Nc1ccc(Cl)cn1`, the fold change is 0.9 (inactive).

As for `O=C(Cc1c[nH]c2ccccc12)OCCOC(=O)Cc1c[nH]c2ccccc12`, the fold change is 1.43 (inactive).

On to `c1ccc(-n2ncc3c(N4CCCC4)ncnc32)cc1`, for which the fold change was 5.1 (active).

Turning to `NC(N)=N/N=C/c1ccc(Cl)c([N+](=O)[O-])c1`, the fold change was 1.03 (inactive).

With `Cc1cc(=O)oc(C)c1C(=O)N1CCCCC1`, the fold change was 1.16 (inactive).

For `CCC(=O)Oc1cccc(C(=O)Nc2ccc(-c3nnc(-c4ccco4)o3)cc2)c1`, the fold change is 0.99 (inactive).

On to `COC(=O)c1sc(NC(=O)c2csc3c2CCCC3)nc1C`, for which the fold change is 4.92 (active).

As for `Cc1cs/c(=N\N=C\c2ccc(O)cc2)n1Cc1ccco1`, the fold change was 4.11 (active).

Take `O=c1oc2ccccc2cc1-c1cn(-c2ccccc2)c(=S)[nH]1`: the fold change is 0.83 (inactive).

Take `COC(=O)C(C)NC(=O)COc1ccc2ccccc2c1` (configuration not stated): the fold change is 1.1 (inactive).

Consider `O=C(Nc1ccc(Cl)cc1)C1c2cccc[n+]2CC(=O)N1Cc1ccc2c(c1)OCO2` (configuration not stated), for which the fold change was 1.64 (inactive).

On to `Cc1c(C(=O)Nc2ccccc2)sc2nc3n(c(=O)c12)CCCCC3`, for which the fold change is 1.58 (inactive).

As to `O=C(CSc1nnc2ccccn12)c1ccccc1`, the fold change is 1.88 (inactive).

Consider `O=C(c1ccc(N2CCOCC2)c([N+](=O)[O-])c1)N1CCN(S(=O)(=O)c2cccs2)CC1`, for which the fold change was 1.15 (inactive).

With `COc1ccc(N2CCN(C(=S)Nc3ccc(S(N)(=O)=O)cc3)CC2)cc1`, the fold change is 0.85 (inactive).

`COc1cccc(C(=O)Nc2ccc(NC(=O)c3ccco3)cn2)c1`: the fold change was 1.03 (inactive).

Take `O=C(NCc1ccccc1)C1CCCN(c2nc3ccsc3c(=O)s2)C1` (configuration not stated): the fold change was 1.06 (inactive).

With `Cc1ccc(NC(=O)NC2CCCCC2)cc1S(=O)(=O)N1CCOCC1`, the fold change was 1.06 (inactive).

Regarding `Clc1ccc(-c2csc(-c3ccncc3)n2)cc1`, the fold change is 1.8 (inactive).

As for `CN(C)CCOCCOc1ccc(Cl)c2ccccc12`, the fold change was 0.97 (inactive).

Take `CCOc1ccc2nc(NCCNC(=O)C(C)(C)C)c(C)cc2c1`: the fold change was 1.12 (inactive).

On to `CN1CCN(NC(=O)c2ccc(S(=O)(=O)N3CCCCCC3)cc2)CC1`, for which the fold change is 0.97 (inactive).

As to `C=CCN1C2CCCC1CC(NC(=S)Nc1cccc(OC)c1)C2` (configuration not stated), the fold change is 1.07 (inactive).

In the case of `O=C(OCc1ccc([N+](=O)[O-])cc1)c1ccccn1`, the fold change is 1.29 (inactive).

Consider `CCN(CC)c1ccc2oc(=O)c(C)nc2c1`, for which the fold change is 0.65 (inactive).

For the compound `CCCC(=O)Nc1ccc(C(=O)N/N=C/c2ccc[nH]2)cc1`, the fold change was 6.81 (active).

Turning to `CCn1c(=S)[nH]c2sc3c(c2c1=O)CCCCC3`, the fold change is 1.2 (inactive).

As for `CCCCSc1nnc(-c2ccc(C)cc2)o1`, the fold change was 3.57 (active).

For the compound `COc1ccc(CN2CCCC(CNC(=O)c3ccc(F)cc3)C2)cc1OC` (configuration not stated), the fold change is 1.13 (inactive).

With `CC(C)(C)NC(=O)Cn1cnc2cc([N+](=O)[O-])ccc2c1=O`, the fold change is 1.11 (inactive).

In the case of `Nc1nc(NCCCN2CCOCC2)nc(Nc2ccccc2)c1[N+](=O)[O-]`, the fold change was 0.82 (inactive).

For the compound `COc1cc(NC(=S)NCc2ccc(S(N)(=O)=O)cc2)cc(OC)c1`, the fold change was 1.03 (inactive).

As for `CCN1C(=O)/C(=c2\s/c(=C3\Sc4ccccc4N3C)c(=O)n2C)N(C)C1=S`, the fold change was 1.16 (inactive).

For `Cc1nn(-c2ccc([N+](=O)[O-])cc2)c(N)c1-c1ccccc1`, the fold change is 6.64 (active).

For the compound `O=C(O)c1ccc(NC(=O)c2cccs2)cc1`, the fold change is 1.13 (inactive).

With `O=C(CSCc1ccccc1)N1CCc2ccccc21`, the fold change is 5.86 (active).

As to `CCn1cc(CN2CCCC(CNS(=O)(=O)Cc3ccccc3)C2)cn1` (configuration not stated), the fold change was 0.89 (inactive).

Regarding `Cc1nn(-c2ccccc2)c2c1C(c1cccc([N+](=O)[O-])c1)N(c1ccccc1)C(=O)N2` (configuration not stated), the fold change was 1.17 (inactive).

As to `O=C(C1CCN(C2CCN(Cc3cccc4c3OCO4)CC2)CC1)N1CCOCC1`, the fold change is 1.05 (inactive).

As for `CCn1c(SCc2ccc(C)cc2)nnc1-c1nn(-c2ccccc2)ccc1=O`, the fold change is 1.19 (inactive).

On to `O=C(COc1cccc2ccccc12)Nc1cc(S(=O)(=O)N2CCOCC2)ccc1N1CCOCC1`, for which the fold change is 0.47 (inactive).

In the case of `Cc1cccc(NC(=O)Nc2ccc3c(c2)OCO3)n1`, the fold change was 4.19 (active).

On to `Cc1cc(Cl)ccc1OCCCC(=O)NCc1ccccn1`, for which the fold change was 1.09 (inactive).

Regarding `C/C(=N/OC(=O)c1cccc(C(F)(F)F)c1)c1cnccn1`, the fold change was 1.18 (inactive).

As to `CC1=NN(c2ccccc2)C(=O)C1C(=O)c1ccc([N+](=O)[O-])cc1` (configuration not stated), the fold change was 0.91 (inactive).

Consider `O=C(CCc1nnc(CCCCc2ccccc2)o1)NC(c1cccnc1)C(F)(F)F` (configuration not stated), for which the fold change is 0.86 (inactive).

For the compound `CC(=O)Nc1cccc(C(=O)Nc2nc(C)cs2)c1`, the fold change is 1.22 (inactive).

Regarding `C=CCn1cc(-c2cccc(C(F)(F)F)c2)cc(C#N)c1=O`, the fold change is 1.06 (inactive).

`CCOC(=O)c1c(N)nn(C(=O)c2ccccc2)c1-c1ccccc1`: the fold change is 1.07 (inactive).

For `CCOc1ncccc1C(=O)OCC(=O)NC1CC1`, the fold change is 1.17 (inactive).

`O=c1[nH]c(CN2CCOCC2)nc2cc(Cl)ccc12`: the fold change is 1.04 (inactive).

In the case of `CCOC(=O)c1[nH]ncc1CN1CCCC(C(=O)c2ccc(OC)cc2C)C1` (configuration not stated), the fold change is 1.04 (inactive).

Take `O=C(COC(=O)CNC(=O)c1ccccc1F)NCC(F)(F)F`: the fold change was 1.05 (inactive).

Regarding `c1ccc2sc(NN=C3CCCC3)nc2c1`, the fold change was 8.8 (active).

Consider `Cc1ccc(C(=O)NN(CCC#N)C2=NS(=O)(=O)c3ccccc32)cc1`, for which the fold change was 1.06 (inactive).

Regarding `Clc1ccc(-c2nnc(SCc3nc4ccccc4s3)o2)cc1`, the fold change was 1.18 (inactive).

For the compound `CCOC(=O)CSc1ccccn1`, the fold change was 0.99 (inactive).

As for `CCn1c(CSCc2c(Cl)cccc2Cl)n[nH]c1=S`, the fold change is 1.06 (inactive).

As for `c1ccc2c(NC3C4CC5CC(C4)CC3C5)nc(N3CCOCC3)nc2c1` (configuration not stated), the fold change is 0.99 (inactive).

With `CCN(CC)C(=O)c1sc2nc(-c3ccccc3)ccc2c1N`, the fold change was 7.06 (active).

Regarding `COC(=O)c1ccc(NC(=O)c2ccco2)cc1`, the fold change is 2.51 (inactive).

As to `COCCNC(=O)/C(C#N)=C/c1nc(N(C)C)n(-c2ccc(F)cc2)c1Cl`, the fold change is 1.11 (inactive).

For `CCN1CCN(C(=O)CN(C)S(=O)(=O)c2ccc3ccccc3c2)CC1`, the fold change is 1 (inactive).

Regarding `COc1ccc(-c2cn3cccnc3n2)cc1`, the fold change was 2.19 (inactive).

Turning to `O=C1CN(C(=O)CN2C(=O)NC3(CCCCC3)C2=O)c2ccccc2N1`, the fold change was 1.43 (inactive).

On to `COc1cccc(-c2nc(S(=O)(=O)c3ccccc3)c(N3CCOCC3)o2)c1`, for which the fold change is 1.11 (inactive).

As for `O=C(NCc1ccccc1)[C@H]1C[C@@H]1[C@H](NP(=O)(c1ccccc1)c1ccccc1)c1ccccc1`, the fold change is 0.77 (inactive).

On to `C=CCn1c(CCNC(=O)c2ccccc2F)nnc1SCC(=O)Nc1ccc(OC)cc1`, for which the fold change was 1.12 (inactive).

For `O=C(Nc1ccc(Oc2ccccc2)cc1)c1ccco1`, the fold change was 4.89 (active).

`COc1cccc(/C=C/c2ccc3ccccc3n2)c1OC(C)=O`: the fold change is 3.13 (inactive).

With `COc1ccccc1N(C)S(=O)(=O)c1ccc(Cl)c(C(=O)N2CCC(C(N)=O)CC2)c1`, the fold change was 1.12 (inactive).
